# Measurements: PubChem BioAssay (NCI)
# About 83,000 compounds went through this panel and 20% of them were active in at least one assay; those are over-represented in the sample as a whole.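 96-well plates, one dose, 48 hours. Percent growth reported; active if below 10.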 Values without a mark were called inactive. Calls of active or inactive are those of the source.
# Test system: NCI-H460 lung
# Assay: NCI-60 one-dose screen, 48 h (100 = growth as untreated, 0 = no growth, -100 = all killed)
# Details: 10 µM unless noted
row,Structure (SMILES),growth [%]
1,COC1=CC2C=C(C3N(c4ccccc4)NC(=O)[C@@H]4CCCN34)C(=O)NC2C=C1 (stereo partly specified),110
2,C#C[C@@]1(O)[C@@H](CO)O[C@@H](n2cc(-c3ccco3)c3c(N)ncnc32)[C@@H]1O,52.1
3,Cc1[nH]c(N=Nc2ccccc2)nc1N=Nc1ccccc1,16.2
4,COc1ccc(Nc2nc(SCC(C)C)nc(-c3ccc(F)cc3)c2C#N)cc1,52.4

# Test system: HOP-92 NSCLC
# Assay: as above
# Details: 10 µM unless noted
row,Structure (SMILES),growth
1,O=C(Nc1ccc2ncnc(Nc3cccc(C(F)(F)F)c3)c2c1)c1cccs1,67.6%
2,O=C1[C@@H](OS(=O)(=O)CC(F)(F)F)[C@H](c2ccc(F)cn2)N1c1cc2c3ccccc3ccc2c2ccccc12,71.4%
3,COc1cc2cc(c1Cl)N(C)C(=O)C[C@H](OC(=O)[C@H](C)N(C)C(=O)CCS)C[C@]1(C)O[C@H]1[C@H](C)[C@@H]1C[C@@](O)(NC(=O)O1)[C@H](OC)/C=C/C=C(\C)C2,4.28% (active)
4,COc1cc(/C=C/C(=O)c2cccs2)ccc1OCc1ccc(Cl)nc1,85.2%
5,COc1cc(/C=C/C(=O)/C=C/c2cc3ccc(Cl)cc3[nH]c2=O)ccc1O,77.4%
6,COc1ccc(/C=C/C(=O)/C=C(/C=C/c2ccc(OC)c(OC)c2)OB(F)F)cc1OC,56.8%
7,COc1cc(/C=C/C(=O)/C=C/c2cc3ccc(Cl)cc3n(Cc3ccccc3)c2=O)ccc1O,-5% (active)
8,C=C(C)[C@@H]1CC[C@]2(C(=O)OCCCC[P+](c3ccccc3)(c3ccccc3)c3ccccc3)CC[C@]3(C)[C@H](CC[C@@H]4[C@@]5(C)CC[C@H](OC(=O)C(Cl)Cl)C(C)(C)[C@@H]5CC[C@]43C)[C@@H]12,-67.4% (active)
9,COc1ccc(C(=S)c2cc(OC)c(OC)c(OC)c2)cc1OC(=O)CCl,54.8%
10,CNCc1cccc2c1OCCOCCOCCN(CCN1CCOCC1)S(=O)(=O)c1ccc(cc1)-c1cnc(N)c(n1)C(=O)N2,87.9%
11,COc1ccc2[nH]c(=O)c(/C=C/C(=O)/C=C/c3ccc(O)c(OC)c3)cc2c1,98.3%
12,Fc1ccc(N/N=C/c2ccc(-n3cccn3)cc2)cc1,105%
13,COc1cc(F)c(-c2nc3c(C)cccc3n2Cc2c(F)cccc2F)c(F)c1,81.3%
14,Cc1nc(C)c(C)nc1C,103%
15,Oc1ccc(CNNc2ccnc3c(O)cccc23)c2cccnc12,54.3%
16,N#Cc1ccc(N2Cc3cc(Cl)ccc3OC3=C2C(=O)N(Cc2ccccc2)C3=O)cc1,-63.8% (active)
17,CC(=O)OCC1SC(OC(C)=O)C(NC(=O)/C=C/CCl)C(OC(C)=O)C1OC(C)=O (stereo unspecified),105%
18,S=C(Nc1ccccc1)c1ccccn1,84.6%
19,COc1cc(C(C)c2ccc3c(ccn3C)c2)cc(OC)c1OC (stereo unspecified),48.2%

row,Structure (SMILES),growth
1,COc1cc(C2=NN(C(C)=O)C(c3cccc(Nc4ccnc5cc(C(F)(F)F)ccc45)c3)C2)cc(OC)c1OC (stereo unspecified),25.3%
2,CC(C)CSc1nc(Nc2ccccc2)c(C#N)c(-c2ccc(F)cc2)n1,-47.6% (active)
3,C[C@H]1[C@H](C)CC[C@]2(C(=O)OCCCC[P+](c3ccccc3)(c3ccccc3)c3ccccc3)CC[C@]3(C)C(=CC[C@@H]4[C@@]5(C)CC[C@H](OC(=O)C(Cl)Cl)C(C)(C)[C@@H]5CC[C@]43C)[C@H]12,-70.1% (active)
4,CC(/C=C/c1ccccc1)=N/NC(=O)c1ccncc1,77.8%
5,O=C(O)c1cn(C2CC2)c2cc(N3CCN(C(=O)CSc4nnc(-c5ccc(Cl)cc5)n4-c4ccccc4)CC3)c(F)cc2c1=O,79.6%
6,C1=CC2=CC=C3C=CC=C4C(c5nc6c7ccccc7c7ccccc7c6[nH]5)=CC(=C1)C2C34 (stereo unspecified),72.9%
7,Nc1c(C(=O)Nc2ccccc2)sc2nc3c(cc12)CN(C(=O)OCc1ccccc1)CC3,52.4%
8,Cc1cccc(C)c1NC(=O)CN(CC(C)C)CC(O)COc1ccccc1 (stereo unspecified),91.4%
9,C=C(C)[C@@H]1CCC=C2CC[C@]3(C)[C@H](CC[C@@H]4[C@@]5(C)CCCNC(C)(C)[C@@H]5CC[C@]43C)[C@H]21,79.2%
10,COC(=O)/C=C/c1cc(OC(C)=O)c2c(c1)C(C(=O)OC)C(c1ccc(OC(C)=O)c(OC(C)=O)c1)O2 (stereo unspecified),33.7%
11,COc1ccc(-c2[nH]c3ccccc3c2C=C(C#N)C#N)cc1,-17.2% (active)
12,COc1ccc(-c2nnc(N3CCN(C(=O)CN4CCN(c5ccccc5)CC4)CC3)nc2-c2ccc(OC)cc2)cc1,23.2%
13,O=c1[nH]c2ccccc2cc1-c1nc2ccc(Cl)cc2[nH]1,7.43% (active)
14,O=C(NC[C@H](O)CN1CCc2ccccc2C1)c1cc(NC2COC2)ncn1,112%
15,COC1=CC2C=C(C3N(c4ccccc4)NC(=O)[C@@H]4CCCN34)C(=O)NC2C=C1 (stereo partly specified),124%
16,C#C[C@@]1(O)[C@@H](CO)O[C@@H](n2cc(-c3ccco3)c3c(N)ncnc32)[C@@H]1O,30%
17,Cc1[nH]c(N=Nc2ccccc2)nc1N=Nc1ccccc1,40.3%
18,COc1ccc(Nc2nc(SCC(C)C)nc(-c3ccc(F)cc3)c2C#N)cc1,77.2%
